Measured values taken from PubChem BioAssay (EPA / NIEHS).
Where “and” joins values, the source holds several entries; their conditions need not be identical. Identical values can stand only once. Records with an inconclusive call do not appear. Calls of active or inactive are those of the source. Rule for the calls, unless noted: active = hit-call score of the fitted dose curve at least 0.9, where 1 is the maximum; inactive = score below 0.9.

What was measured:
[1] = CCTE_Shafer_MEA_dev_burst_rate: CCTE's Neural Network Formation Assay for Burst Rate, Shafer Lab (AID 2284042);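 for AC50: potency for loss of burst rate below DMSO control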
In short: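 Developmental network assay measuring how 12-day exposure of rat cortical neuron cultures alters bursting on extracellular MEA recordings. Values are AUC of well-mean burst rate across four recording days, relative to DMSO vehicle.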

[2] = CCTE_Shafer_MEA_dev_bursting_electrodes_number: CCTE's Neural Network Formation Assay for Number of Bursting Electrodes, Shafer Lab (AID 2284043; active = hit-call score of the fitted dose curve at least 0.9, where 1 is the maximum;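 note: potency is for loss of bursting electrodes relative to DMSO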)
In short: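 Primary rat cortical neurons were cultured on PEI-coated 48-well MEA plates (16 electrodes/well) and exposed from plating through day 12, with compound renewed at feeds on DIV 5 and 9. Electrodes bursting ≥1 per 2 min were counted on DIV 5, 7, 9, 12; trapezoidal AUC taken.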

[3] = CCTE_Shafer_MEA_dev_per_burst_interspike_interval: CCTE's Neural Network Formation Assay for Burst Interspike Interval, Shafer Lab (AID 2284044);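 for AC50: potency for a decrease of within-burst interspike interval below DMSO level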
In short: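 Readout is the average time between spikes inside single-electrode bursts, taken as a well mean across bursting electrodes. Cortical neurons from rat developed networks on MEA plates under continuous 12-day exposure; recordings on days 5, 7, 9 and 12 were integrated by trapezoidal AUC.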

[4] = CCTE_Shafer_MEA_dev_burst_duration_mean: CCTE's Neural Network Formation Assay for Mean Burst Duration, Shafer Lab (AID 2284045);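 for AC50: curve fitted for loss meaning shorter burst duration than DMSO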
In short: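 Primary rat cortical neurons on PEI-coated 16-electrode MEA wells, exposed from plating through day 12 with compound renewed at DIV 5 and 9; spontaneous activity recorded days 5, 7, 9, 12. Well-mean burst duration collapsed as trapezoidal AUC, fitted for loss versus DMSO.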

[5] = CCTE_Shafer_MEA_dev_interburst_interval_mean: CCTE's Neural Network Formation Assay for Mean Interburst Interval, Shafer Lab (AID 2284046);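 note: well-mean interburst interval of bursting electrodes as AUC over four recording days; curve fitted for decrease in interburst interval relative to DMSO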
In short: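 Network formation assay in primary rat cortical cultures, exposed from DIV 0 to 12. Mean interburst interval per well, integrated as AUC over four recordings.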

[6] = CCTE_Shafer_MEA_dev_network_spike_number: CCTE's Neural Network Formation Assay for Number of Network Spikes, Shafer Lab (AID 2284048);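 for AC50: fit as a loss of signal meaning fewer network spikes than DMSO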
In short: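 Primary rat cortical neurons were seeded at 1.5 x 10^5 cells/well on PEI-coated 16-electrode MEA wells with laminin, exposed from plating day 0, compound renewed at DIV 5 and 9. Network spikes were recorded on days 5, 7, 9, 12 and summarized as trapezoidal AUC versus DMSO.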

[7] = CCTE_Shafer_MEA_dev_network_spike_peak: CCTE's Neural Network Formation Assay for Mean Number of Electrodes in Network Spike, Shafer Lab (AID 2284049);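 for AC50: fitted for loss of signal meaning fewer electrodes in network spikes than DMSO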
In short: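 Continuous 12-day exposure of rat cortical cultures, starting at plating, on MEA plates. Endpoint: electrodes participating in network-spike peaks, AUC across DIV 5–12, DMSO as negative control.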

[8] = CCTE_Shafer_MEA_dev_spike_duration_mean: CCTE's Neural Network Formation Assay for Mean Spike Duration, Shafer Lab (AID 2284051);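 note: mean network spike duration pooled as area under curve over DIV 5 to 12 recordings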;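 for AC50: potency for a decrease in mean network spike duration versus DMSO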
In short: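 With DMSO as baseline, loss of mean network spike duration was scored from extracellular recordings of rat cortical neurons on MEA plates. Exposure spanned plating to DIV 12; the four recording days were collapsed into one AUC value.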

[9] = CCTE_Shafer_MEA_dev_network_spike_duration_std: CCTE's Neural Network Formation Assay for Standard Deviation of Network Spike Duration, Shafer Lab (AID 2284052);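 note: area under curve of spike duration SD across recording days 5 to 12; hits are decreases in network spike duration SD versus DMSO vehicle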
In short: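 Developing networks of rat cortical neurons were exposed over twelve days in vitro on 48-well MEA plates. Trapezoidal AUC of recordings (DIV 5–12) was analysed for signal loss relative to DMSO vehicle.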

[10] = CCTE_Shafer_MEA_dev_per_network_spike_spike_number_mean: CCTE's Neural Network Formation Assay for Mean Number of Spikes in a Network Spike, Shafer Lab (AID 2284053);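 for AC50: fitted as decrease in spikes per network spike relative to DMSO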
In short: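 First, rat cortical cells (1.5 x 10^5/well) were seeded onto MEA wells; second, dosing began at plating and was refreshed on DIV 5 and 9; finally, network-spike spike counts across DIV 5–12 were summarized as AUC.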

[11] = CCTE_Shafer_MEA_dev_LDH: CCTE's Lactate Dehydrogenase Assay for Cytotoxicity in the Neural Network Formation Assay, Shafer Lab (AID 2284068; active = hit-call score of the fitted dose curve at least 0.9, where 1 is the maximum;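 note: exposure for twelve days from plating with re-dosing on DIV 5 and 9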)
In short: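 Developing rat cortical networks on MEA plates are exposed to compound for 12 days from plating. LDH activity is measured spectrophotometrically, with DMSO as baseline.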

[12] = CCTE_Shafer_MEA_dev_AB: CCTE's Alamar Blue Assay for Cytotoxicity in the Neural Network Formation Assay, Shafer Lab (AID 2284083; active = hit-call score of the fitted dose curve at least 0.9, where 1 is the maximum;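 note: resazurin reduction fluorescence as viability of cultured neurons; twelve days of exposure from plating with re-dosing on DIV 5 and 9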)
In short: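 Cytotoxicity companion to the developmental MEA: primary rat cortical neurons, 12-day exposure starting day 0, compound refreshed DIV 5 and 9; resazurin fluorescence, fitted against DMSO vehicle.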

[13] = CCTE_Shafer_MEA_dev_mutual_information_norm: CCTE's Neural Network Formation Assay for Mutual Information Normalization, Shafer Lab (AID 2284091);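 for AC50: mutual information between electrodes summarised as area under curve across four recording days; potency is for a decrease in mutual information relative to DMSO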
In short: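 Rat cortical cultures, 48-well MEA, continuous exposure DIV 0–12 with full media/compound change DIV 5 and 9. Readout: inter-electrode mutual information, AxIS adaptive spike detection; AUC across DIV 5/7/9/12 recordings; DMSO baseline, negative fitting direction.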

[14] = CCTE_Shafer_MEA_dev_correlation_coefficient_mean: CCTE's Neural Network Formation Assay for Mean Correlation Coefficient, Shafer Lab (AID 2284093);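 for AC50: well mean pairwise spike train correlation integrated as AUC over recording days 5 to 12; potency fitted for loss of correlation relative to DMSO vehicle wells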
In short: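 Extracellular firing from rat cortical networks on 48-well MEAs, DMSO-referenced, negative fitting direction. Compound present from plating to DIV12; mean pairwise correlation per well integrated over DIV5–12 recordings by trapezoidal AUC.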

[15] = test system: DIO2 (gene 1734); experiment: CCTE_GLTED_hDIO2: CCTE's human Deiodinase 2 (DIO2) Inhibition Assay, Great Lakes Toxicology and Ecology Division (GLTED) Lab (AID 2284050; active = hit-call score of the fitted dose curve at least 0.9, where 1 is the maximum)
In short: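 In this cell-free test, chemicals are exposed to human deiodinase type 2 for 3 hours. Released iodide is determined spectrophotometrically via the Sandell-Kolthoff method, and signal loss relative to DMSO is fitted.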

[16] = test system: DIO3 (gene 1735); experiment: CCTE_GLTED_hDIO3: CCTE's human Deiodinase 3 (DIO3) Inhibition Assay, Great Lakes Toxicology and Ecology Division (GLTED) Lab (AID 2284055; active = hit-call score of the fitted dose curve at least 0.9, where 1 is the maximum;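 note: potency is for inhibition seen as loss of released iodide signal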)
In short: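 Enzyme activity is tracked as iodide release from substrate by recombinant human DIO3 over 3 h with chemical present. A second Sandell-Kolthoff step converts iodide to an absorbance signal, fitted relative to DMSO.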

[17] = CCTE_Shafer_MEA_acute_AB: CCTE's Alamar Blue Assay for Cytotoxicity in the Neural Acute Assay, Shafer Lab (AID 2284069; active = hit-call score of the fitted dose curve at least 0.9, where 1 is the maximum;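 note: active compounds lower the viability signal compared with DMSO wells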)
In short: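 Cytotoxicity endpoint for acute MEA exposures of primary rat cortical neurons on day 13 or 15. Resazurin reduction is read fluorescently at 544/590 nm, with DMSO as the negative-control baseline.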

[18] = UKN5_HCS_SBAD2_cell_viability: Viability Assessment in the University of Konstanz (UKN) Leist Lab Neurite Outgrowth Assay in human iPSC-derived immature Dorsal Root Ganglia Neurons (UKN5) (AID 2284056)
In short: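 iPSC-derived immature peripheral neurons (SBAD2) seeded on Matrigel with CHIR99021, SU5402 and DAPT, dosed 1 h later for 24 h. Viability from Hoechst H-33342 and calcein-AM live staining, high-content imaging; bidirectional fit versus DMSO.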

[19] = UKN5_HCS_SBAD2_neurite_outgrowth: University of Konstanz (UKN) Leist Lab Neurite Outgrowth Assay in human iPSC-derived immature Dorsal Root Ganglia Neurons (UKN5) (AID 2284070); conditions: actives raise or lower the signal
In short: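 SBAD2 neurons, 24 h compound treatment, calcein-AM neurite area via HCS imaging; DMSO baseline, gain or loss of signal.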

Measured: AC50

CCCCOC(=O)c1ccccc1C(=O)OCCCC
active: [2] 78.4 µM | [7] 74.9 µM | [8] 50 µM | [10] 72.1 µM | [11] 50 µM
not listed: [15] | [16] | [17] | [18] | [19]
inactive: all other assays above

CCCN(CCC)c1c([N+](=O)[O-])cc(S(N)(=O)=O)cc1[N+](=O)[O-]
active: [15] 141 µM | [16] 160 µM
inactive: [17]

CON(C)C(=O)Nc1ccc(Cl)c(Cl)c1
inactive: [17]

CN(C)C(=S)SSC(=S)N(C)C
active: [1] 12.7 nM | [2] 0.00933 µM | [3] 22.7 nM | [4] 1.55 nM | [5] 11.6 nM | [6] 5.54 nM | [7] 0.0107 µM | [15] 55.7 µM | [8] 0.00527 µM | [9] 7.05 nM | [10] 0.00976 µM | [16] 43.1 µM | [11] 0.00506 µM | [12] 0.012 µM | [13] 0.00669 µM | [14] 0.00907 µM

COc1ccc(C(c2ccc(OC)cc2)C(Cl)(Cl)Cl)cc1
active: [2] 6.57 µM | [7] 8.43 µM | [8] 2.99 µM | [9] 1970 nM | [10] 9.95 µM | [11] 4.87 µM | [12] 12.2 µM | [13] 1.97 µM | [14] 2.95 µM
inactive: [1] | [3] | [4] | [5] | [6]

COC(=O)C(C)Oc1ccc(Oc2ccc(Cl)cc2Cl)cc1 (centres undefined)
inactive: [17]

N#CC(CCc1ccc(Cl)cc1)(Cn1cncn1)c1ccccc1 (centres undefined)
inactive: [17]

C=CCC1=C(C)[C@@H](OC(=O)[C@@H]2[C@@H](C=C(C)C)C2(C)C)CC1=O
active: [2] 10 µM | [7] 10 µM | [12] 1.98 µM | [13] 2.61 µM
inactive: [1] | [3] | [4] | [5] | [6] | [9] | [10] | [17]

CC(C)Oc1cc(-n2nc(C(C)(C)C)oc2=O)c(Cl)cc1Cl
inactive: [17]

CNC(=O)ON=CC(C)(C)SC
active: [10] 0.549 µM
not listed: [2] | [15] | [16] | [18] | [19]
inactive: all other assays above

CC1COC(Cn2cncn2)(c2ccc(Oc3ccc(Cl)cc3)cc2Cl)O1 (centres undefined)
inactive: [17]

CO/C=C(/C(=O)OC)c1ccccc1Oc1cc(Oc2ccccc2C#N)ncn1
active: [1] 1.14 µM and 1.39 µM | [2] 1.42 µM and 912 nM | [3] 2.3 µM and 2.54 µM | [4] 1.55 µM and 2.03 µM | [5] 2.29 µM and 1.06 µM | [6] 948 nM and 767 nM | [7] 1.48 µM and 1.44 µM | [8] 1.08 µM and 874 nM | [9] 840 nM and 974 nM | [10] 1.49 µM and 1.1 µM | [11] 507 nM and 1.41 µM | [12] 1.73 µM and 2.19 µM | [13] 1.11 µM and 985 nM | [14] 1.57 µM and 574 nM
inactive: [17]

CCCCNC(=O)n1c(NC(=O)OC)nc2ccccc21
active: [2] 15 µM | [7] 15 µM | [10] 15 µM | [19] 7.98 µM | [14] 15 µM
not listed: [11] | [15] | [16] | [17]
inactive: all other assays above

CCOP(=S)(OCC)SCn1c(=O)oc2cc(Cl)ccc21
inactive: [17]
